# Compound activity as filed in PubChem BioAssay.
# VACV Venus inh = vaccinia inhibition (Venus reporter). Vaccinia virus Venus reporter expression, fluorescence. Potency, µM (series often up to 36.5 µM), actives largely listed as inhibitors. 330,000 tested, 0.46% active; calls by dose curve; tested in A549 cells; also: nearly all actives have a fitted effect of over 30% in size
# NS1 function inh = blocks influenza NS1 protein function | Potency, µM (doses to about 46.1 µM) | 270,000 tested, 0.4% active | AID 2326; calls by dose curve; also: actives are rising curves; nearly all actives have a fitted effect of over 50% in size
#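 A cell-based growth assay was used: compounds that relieve NS1-induced slow growth of budding yeast raise OD600. Assay medium was yeast nitrogen base with ammonium sulphate and -URA supplement, pH 6.0, with 2% galactose.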
# Pf growth 96h = inhibits malaria parasite growth, 96 h. P. falciparum luciferase reporter growth, 96 h. Potency, µM (titrated, usually from 28.7 µM), usual class: inhibitors. 320,000 tested, 6.9% active. AID 504834
#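 P. falciparum expressing integrated firefly luciferase grown in erythrocytes (2% hematocrit, 0.05% parasitemia final) with compounds for 96 hours at 37 C, 5% CO2. Growth inhibition read as loss of luminescence after adding luciferase detection reagent.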
# VACV mCherry inh = vaccinia inhibition (mCherry reporter). 310,000 tested, 0.63% active. AID 720579. Potency, µM (doses to about 36.5 µM), actives largely listed as inhibitors. Vaccinia virus mCherry reporter infection, fluorescence; calls by dose curve; tested in A549 cells; also: nearly all actives have a fitted effect of over 35% in size
# Pf growth 48h = inhibits P. falciparum growth in the first generation, 48 h | P. falciparum luciferase growth in erythrocytes, 48 h | Potency, µM (top dose mostly 28.7 µM), actives largely listed as inhibitors | 310,000 tested, 5.9% active
#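 Luciferase-expressing parasites in RBCs, 2% Hct / 0.1% parasitemia final; RPMI 1640 + 0.5% Albumax; 37 C, 5% CO2, one generation; luminescence read-out, lower signal = inhibition.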
# HCV inh = inhibitors of hepatitis C virus infection | Huh7.5.1 HCVcc-Cre infection, luciferase reporter, 44 h | Potency, µM (top dose mostly 41.8 µM), hits mostly inhibitors | 340,000 tested, 3.4% active | AID 651820
#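 Antiviral activity was scored by luciferase reporter output from cells infected with HCVcc-Cre (~0.5 moi) in presence of compound, 44 h infection period, cells seeded 1,000/well 4 h prior.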
# Numbers stand for hits; – = inactive; ? = inconclusive; · = no result given. The list is not random: actives were taken first. Their share in the collection is about 11%. Unless noted, calls follow the shape of the dose curve; as a rule, active = well fitted inhibition curve with a large enough effect; inconclusive = small, poorly fitted or top-dose-only effect, or another doubt; inactive = no such curve, though single readings can be large or run the other way.
SMILES,VACV Venus inh,NS1 function inh,Pf growth 96h,VACV mCherry inh,Pf growth 48h,HCV inh
O=C(NC(=S)N1CCCCC1)c1csc([N+](=O)[O-])c1,–,–,5.2µM,–,15µM,–
COC(=O)c1ccc(N2CCOCC2)c(F)c1,–,–,–,–,·,–
Oc1ccccc1C=NNC(=S)Nc1ccc(F)cc1,?,·,·,5.6µM,·,?
COc1ccc(C[C@H]2COC(=O)[C@@H]2Cc2ccc(OC3OC(CO)C(O)C(O)C3O)c(OC)c2)cc1OC (some centres not stated),–,–,–,–,–,7.08µM
Cc1sc2nc(SCc3nc4ccccc4[nH]3)n(Cc3ccco3)c(=O)c2c1C,–,–,–,–,–,?
Cc1cccc(-n2ncc3c2CCCC3NC(=O)c2ccncc2)c1C (configuration not stated),–,·,·,–,·,·
CCOC(=O)c1c(CN(CC)CC)oc2ccc(OC)cc12,–,–,15µM,–,?,–
Nc1nnc(SCC(=O)OCC(=O)NC23CC4CC(CC(C4)C2)C3)s1,–,·,–,–,13µM,–
COc1ccc(N2CCN(S(=O)(=O)c3ccc4c(c3)CCCC4)CC2)c([N+](=O)[O-])c1,?,?,–,–,–,5.01µM
CCCOC(=O)c1ccc(S(N)(=O)=O)o1,–,–,7.4µM,–,–,–
CCn1cc(C(=O)O)c(=O)c2cc(F)c(N3CCN(C(=S)NC(=O)c4ccccc4Cl)CC3)cc21,–,–,?,–,5.2µM,–
C=CC[N+]1(CC#Cc2ccccc2)CCCC1,–,–,–,–,?,–
Cc1cc(C(=O)CSc2nc3ccc(Cl)cc3[nH]2)c(C)n1CC1CCCO1 (configuration not stated),–,–,?,?,·,8.9µM
COC(=O)c1c(NC(=O)CN2CCC3(O)CCCCC3C2c2ccccc2OC)sc(C)c1C (configuration not stated),–,–,?,–,5.2µM,–
C=CCN(c1ccc(F)cc1)S(=O)(=O)c1cc(C(=O)NC2CCC(O)CC2)ccc1Cl (configuration not stated),·,·,5.2µM,·,?,?
CCn1ccc(=N)cc1,–,?,12µM,·,?,–
CCOC(=O)c1c(C)n(C)c2ccc(OCC(O)Cn3c(C)nc4ccccc43)cc12 (configuration not stated),·,–,·,·,10µM,10µM
CCC(=O)Nc1cccc(-c2nnc(SCC(=O)NCc3ccco3)n2C)c1,–,–,–,–,–,–
COCCCNC(=O)C(=O)Nc1ccc2c(c1)N(S(=O)(=O)c1cccs1)CCC2,?,·,?,–,?,?
Cn1ccc2c(-c3ccc(F)nc3)cc3c(c21)C1CCC3C1 (configuration not stated),–,·,·,–,·,·
CSc1ccc(C(=O)C2CCCN(C(=O)c3cccnc3SC)C2)cc1 (configuration not stated),·,–,–,·,?,?
CCN(c1ccccc1)S(=O)(=O)c1ccc(OC)c(OC)c1,·,–,–,·,·,–
C=CCNC(=S)Nc1c(C(=O)OC)[nH]c2cc(OC)ccc12,·,–,–,·,–,–
CCc1cc2cc(C(=O)Nc3ccc(F)cc3)sc2s1,·,–,0.415µM,·,–,–
C/C(=N\NC(N)=S)C1(C)CCCCC1,?,–,?,?,?,–
SMILES,VACV Venus inh,NS1 function inh,Pf growth 96h,VACV mCherry inh,Pf growth 48h,HCV inh
O=C(NC1CCN(Cc2ccccc2)CC1)c1cccc(S(=O)(=O)Nc2ccc(Br)cc2)c1,?,·,?,–,12µM,?
N#Cc1ccc(NC(=O)N2CCC(c3nc4c(nnn4Cc4cccc(Cl)c4)c(=O)[nH]3)CC2)cc1,–,–,7.4µM,–,?,–
O=C(N/N=C/c1cnc2ccccc2n1)c1cccc(F)c1,–,–,–,–,–,–
CCc1cc2cc(C(=O)Nc3ccccc3F)sc2s1,·,–,9.28µM,·,–,?
O=C(NCCc1ccccn1)c1n[nH]c(=O)c2ccccc12,·,–,13µM,·,–,–
C/C(=N\NC(N)=S)C12CC3CC(CC(C3)C1)C2,8.91µM,–,5.22µM,11.2µM,·,?
CCC(Oc1ccccc1F)C(=O)N1CCC(c2nc3ccccc3s2)CC1 (configuration not stated),–,·,·,–,·,·
COC(=O)c1[nH]c2cc(OC)ccc2c1NC(=O)CCN1CCCCC1,–,–,–,·,–,–
